Here are results for five compounds from PubChem BioAssay (EPA / NIEHS).

Read-out in assay [1]: Interferon-gamma inducible Protein 10 (IP10), CXCL10 (gene 3627)
Put plainly: BSK_hDFCGF_IP10: BioMAP Diversity Plus: hDFCGF Assay for Interferon-gamma inducible Protein 10 (IP10) Biomarker Activity (AID 2283053). The conditions noted are these: primary human foreskin fibroblasts; actives raise or lower the signal. In outline:
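Chemical-treated human skin fibroblasts (primary) were sampled at 24 h for IP-10 by ELISA. Both increases and decreases relative to DMSO were scored.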

Read-out in assay [2]: Urokinase-type plasminogen activator receptor (uPAR), PLAUR (gene 5329)
Put plainly: BSK_CASM3C_uPAR: BioMAP Diversity Plus: CASM3C Assay for Urokinase-type plasminogen activator receptor (uPAR) Biomarker Activity (AID 2283054).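 Also: cell-surface uPAR protein level quantified by ELISA.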 The conditions noted are these: primary human coronary artery smooth muscle cells; actives raise or lower the signal.

Read-out in assay [3]: Vascular cell adhesion molecule 1 (VCAM1), VCAM1 (gene 7412)
Put plainly: BSK_CASM3C_VCAM1: BioMAP Diversity Plus: CASM3C Assay for Vascular cell adhesion molecule 1 (VCAM1) Biomarker Activity (AID 2283055).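 Also: VCAM-1 protein level quantified by ELISA on the cells.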 The conditions noted are these: primary human coronary artery smooth muscle cells; actives raise or lower the signal.

Read-out in assay [4]: Epidermal growth factor receptor (EGFR), EGFR (gene 1956)
The assay is described as follows: BSK_hDFCGF_EGFR: BioMAP Diversity Plus: hDFCGF Assay for Epidermal growth factor receptor (EGFR) Biomarker Activity (AID 2283057). The following applies: primary human foreskin fibroblasts; actives raise or lower the signal. In outline:
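Cell-based multiplexed assay in primary human foreskin fibroblasts. EGFR is read by ELISA 24 h after treatment and compared with DMSO controls.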

Read-out in assay [5]: Interleukin-8 (IL8), CXCL8 (gene 3576)
The assay is described as follows: BSK_hDFCGF_IL8: BioMAP Diversity Plus: hDFCGF Assay for Interleukin-8 (IL8) Biomarker Activity (AID 2283058). The conditions noted are these: primary human foreskin fibroblasts; actives raise or lower the signal. In outline:
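hDFCGF human dermal fibroblasts; 24 h chemical exposure; IL-8 by ELISA; bidirectional curve fit vs DMSO baseline; gain or loss of signal scored.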

Assay [6] is described as follows: BSK_hDFCGF_Proliferation: Cell Proliferation Assessment in the BioMAP Diversity Plus: hDFCGF Assay (AID 2283059).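 Also: curves fitted for both rise and fall of signal versus DMSO baseline.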 The conditions noted are these: primary human foreskin fibroblasts. In outline:
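Total protein read at 560 nm after 0.1% SRB staining of TCA-fixed human skin fibroblasts, […]. Activity is fitted in both directions relative to DMSO as baseline.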

Read-out in assay [7]: Macrophage colony-stimulating factor (MCSF), CSF1 (gene 1435)
Put plainly: BSK_hDFCGF_MCSF: BioMAP Diversity Plus: hDFCGF Assay for Macrophage colony-stimulating factor (MCSF) Biomarker Activity (AID 2283060). The following applies: primary human foreskin fibroblasts; actives raise or lower the signal. In outline:
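Human foreskin primary fibroblasts were treated with test chemical for 24 h, and M-CSF was then measured by ELISA. Data were fitted bidirectionally against DMSO as the negative control and activity baseline.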

Assay [8] can be described thus: BSK_hDFCGF_SRB: Viability Assessment in the BioMAP Diversity Plus: hDFCGF Assay (AID 2283061).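 Also: cells exposed to compound for 24 h before the read.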 The following applies: primary human foreskin fibroblasts. In outline:
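Human foreskin primary fibroblasts were treated with compound and assessed 24 h after dosing. Total protein was measured by sulforhodamine B staining (0.1% SRB after 10% TCA fixation, 560 nm read) as a cytotoxicity marker, with bidirectional fitting against DMSO baseline.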

Read-out in assay [9]: Monokine induced gamma interferon (MIG), CXCL9 (gene 4283)
The assay is described as follows: BSK_hDFCGF_MIG: BioMAP Diversity Plus: hDFCGF Assay for Monokine induced gamma interferon (MIG) Biomarker Activity (AID 2283063). The conditions noted are these: primary human foreskin fibroblasts; actives raise or lower the signal. In outline: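 ELISA read-out of MIG from primary human dermal fibroblasts 24 h post-dosing. Gain or loss of signal fitted bidirectionally, DMSO as baseline.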

Read-out in assay [10]: Matrix Metallopeptidase 1 (MMP1), MMP1 (gene 4312)
Put plainly: BSK_hDFCGF_MMP1: BioMAP Diversity Plus: hDFCGF Assay for Matrix Metallopeptidase 1 (MMP1) Biomarker Activity (AID 2283064). The conditions noted are these: primary human foreskin fibroblasts; actives raise or lower the signal. In outline:
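MMP1 levels quantified by ELISA 24 h after dosing human dermal fibroblast cultures, with parallel SRB total-protein staining for overt cytotoxicity. Data fitted in both directions against DMSO baseline.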

Read-out in assay [11]: Vascular cell adhesion molecule 1 (VCAM1), VCAM1 (gene 7412)
Put plainly: BSK_hDFCGF_VCAM1: BioMAP Diversity Plus: hDFCGF Assay for Vascular cell adhesion molecule 1 (VCAM1) Biomarker Activity (AID 2283065).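 As to AC50: VCAM-1 protein level quantified by ELISA after 24 h chemical exposure.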 The following applies: primary human foreskin fibroblasts; actives raise or lower the signal. In outline:
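Primary human foreskin fibroblasts (hDFCGF system) were dosed with chemical and VCAM-1 was measured by ELISA 24 h later. Bidirectional curve fitting used DMSO as negative control and activity baseline.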

Read-out in assay [12]: Plasminogen activator inhibitor-1 (PAI1), SERPINE1 (gene 5054)
Put plainly: BSK_hDFCGF_PAI1: BioMAP Diversity Plus: hDFCGF Assay for Plasminogen activator inhibitor-1 (PAI1) Biomarker Activity (AID 2283066). The following applies: primary human foreskin fibroblasts; actives raise or lower the signal. In outline: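 Human skin fibroblast cultures receive chemical for 24 h before PAI-1 is measured by ELISA; signal changes are fitted bidirectionally against DMSO-treated wells.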

Read-out in assay [13]: Intercellular Adhesion Molecule 1 (ICAM1), ICAM1 (gene 3383)
The assay is described as follows: BSK_KF3CT_ICAM1: BioMAP Diversity Plus: KF3CT Assay for Intercellular Adhesion Molecule 1 (ICAM1) Biomarker Activity (AID 2283067). The following applies: primary human keratinocytes with fibroblasts; actives raise or lower the signal. In outline:
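Human keratinocyte plus foreskin fibroblast primary co-culture was exposed to chemical for 24 h. ICAM-1 was then quantified by ELISA, and the data were fit bidirectionally against DMSO as the negative control and baseline.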

Read-out in assay [14]: Interferon-gamma inducible Protein 10 (IP10), CXCL10 (gene 3627)
Put plainly: BSK_KF3CT_IP10: BioMAP Diversity Plus: KF3CT Assay for Interferon-gamma inducible Protein 10 (IP10) Biomarker Activity (AID 2283068). The following applies: primary human keratinocytes with fibroblasts; actives raise or lower the signal. In outline:
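Human keratinocyte plus foreskin fibroblast primary co-culture exposed to test chemical for 24 h; IP-10 measured by ELISA. Concentration-response fitted bidirectionally against DMSO control as baseline.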

The nature of assay [15]: BSK_KF3CT_SRB: Viability Assessment in the BioMAP Diversity Plus: KF3CT Assay (AID 2283069). The conditions noted are these: primary human keratinocytes with fibroblasts. In outline:
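Cytotoxicity was gauged by SRB staining (0.1% SRB, 10% TCA fixation, 560 nm) of parallel cultures at 24 h. The cells were primary human skin keratinocytes co-cultured with fibroblasts, and activity was fitted in both directions against DMSO.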

Read-out in assay [16]: Interleukin-1 alpha (IL1a), IL1A (gene 3552)
The assay is described as follows: BSK_KF3CT_IL1a: BioMAP Diversity Plus: KF3CT Assay for Interleukin-1 alpha (IL1a) Biomarker Activity (AID 2283070). The conditions noted are these: primary human keratinocytes with fibroblasts; actives raise or lower the signal. In outline:
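IL-1a was detected by ELISA 24 h after chemical treatment of a co-culture of human skin keratinocytes and foreskin fibroblasts. Gain or loss of signal was fitted against the DMSO baseline.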

Read-out in assay [17]: TIMP metallopeptidase inhibitor 2 (TIMP2), TIMP2 (gene 7077)
The assay is described as follows: BSK_KF3CT_TIMP2: BioMAP Diversity Plus: KF3CT Assay for TIMP metallopeptidase inhibitor 2 (TIMP2) Biomarker Activity (AID 2283071). The following applies: primary human keratinocytes with fibroblasts; actives raise or lower the signal. In outline:
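Measurements come from ELISA detection of TIMP-2 at 24 hours in a dosed human keratinocyte and foreskin fibroblast co-culture. DMSO serves as negative control and baseline.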

Read-out in assay [18]: Transforming growth factor beta 1 (TGFb1), TGFB1 (gene 7040)
The assay is described as follows: BSK_KF3CT_TGFb1: BioMAP Diversity Plus: KF3CT Assay for Transforming growth factor beta 1 (TGFb1) Biomarker Activity (AID 2283072). The conditions noted are these: primary human keratinocytes with fibroblasts; actives raise or lower the signal. In outline:
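TGF-b1 ELISA on a 24 h dosed co-culture of human keratinocytes and foreskin fibroblasts; cytotoxicity tracked in parallel cultures by SRB staining.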

Read-out in assay [19]: Collagen III, COL3A1 (gene 1281)
Put plainly: BSK_hDFCGF_CollagenIII: BioMAP Diversity Plus: hDFCGF Assay for Collagen III Biomarker Activity (AID 2283056). The following applies: primary human foreskin fibroblasts; actives raise or lower the signal. In outline: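 Human foreskin primary fibroblasts were exposed to test chemicals for 24 h, after which collagen III was quantified by ELISA. Activity was fitted bidirectionally against DMSO as negative control and baseline.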

Read-out in assay [20]: TIMP metallopeptidase inhibitor 1 (TIMP1), TIMP1 (gene 7076)
Put plainly: BSK_hDFCGF_TIMP1: BioMAP Diversity Plus: hDFCGF Assay for TIMP metallopeptidase inhibitor 1 (TIMP1) Biomarker Activity (AID 2283062). The following applies: primary human foreskin fibroblasts; actives raise or lower the signal. In outline: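 Primary human foreskin fibroblasts in the hDFCGF system were dosed with compound for 24 h, then TIMP-1 was measured by ELISA. Activity was fitted bidirectionally relative to DMSO control; parallel SRB staining assessed cytotoxicity.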

Several values for one entry are separate records, joined by “and”; a condition that tells them apart may be missing. Identical values can stand only once. Where a structure was tested more than once in an assay, its records may differ in their call. Activity calls are given as the source filed them. The calls were made as follows: active = hit-call score of the fitted dose curve at least 0.9, where 1 is the maximum; inactive = score below 0.9.

For `OCCC(F)(F)C(F)(F)C(F)(F)C(F)(F)C(F)(F)C(F)(F)F`, the AC50 in assay [1] is 52.6 µM (active); in [5], 46.4 µM (active) and 57.9 µM (active); in [6], 48.3 µM (active) and 47.4 µM (active); in assay [7], 54.2 µM (active); in assay [8] it was 51.3 µM (active) and 46.8 µM (active); in assay [9], 55.4 µM (active) and 54.7 µM (active). For the same compound, the AC50 in [10] was 55.1 µM (active); in assay [11], 30 µM (active) and 47.4 µM (active); in assay [12] it was 53.5 µM (active) and 55.3 µM (active). In addition, the result in assay [1], in [2], in [3], in assay [4], in [5] and in [6] was inactive. For the same compound, the outcome in [7], in assay [8], in assay [9], in assay [10], in assay [11] and in [12] was inactive. For the same compound, the result in assay [13], in assay [14], in assay [15], in assay [16], in [17] and in [18] was inactive.

On to `CC#C[C@]1(O)CC[C@H]2[C@@H]3CCC4=CC(=O)CCC4=C3[C@@H](c3ccc(N(C)C)cc3)C[C@@]21C`, for which the outcome in assay [1], in assay [3], in [4], in assay [5], in [7] and in assay [20] was inactive. For the same compound, the outcome in [9], in assay [11], in assay [14], in assay [15], in assay [16] and in [17] was inactive. Also, in [18], the result was inactive. Also, the AC50 in assay [2] is 30.6 µM (active); in assay [19] it was 12.9 µM (active); in [6] it was 26.6 µM (active); in assay [8], 20 µM (active); in assay [10] it was 26.1 µM (active); in assay [12], 11.2 µM (active). For the same compound, in assay [13], the AC50 was 20 µM (active).

As to `C=C(C)C(=O)OCCC(F)(F)C(F)(F)C(F)(F)C(F)(F)C(F)(F)C(F)(F)F`, the result in assay [1], in [2], in assay [3], in assay [4], in assay [5] and in assay [6] was inactive. Also, the result in assay [7], in assay [8], in assay [9], in assay [10], in assay [11] and in [12] was inactive. Moreover, the outcome in assay [13], in [14], in assay [15], in [16], in [17] and in [18] was inactive. In addition, the AC50 is 13.8 µM (active) in assay [6] and 23.2 µM (active) in assay [7].

`COC(=O)CCCCC(=O)OC`: the result in [1], in [2], in assay [3], in assay [19], in assay [4] and in [5] was inactive. Moreover, the result in assay [6], in [7], in assay [8], in assay [20], in [9] and in [10] was inactive. In addition, the result in assay [11], in assay [12], in [13], in assay [15], in [16] and in [17] was inactive. The outcome in assay [18] was inactive.

For the compound `CC(O)CO` (stereo not given), the outcome in assay [1], in assay [2], in assay [3], in assay [19], in [4] and in assay [5] was inactive. Moreover, the outcome in assay [6], in assay [7], in [8], in assay [9], in assay [10] and in [11] was inactive. Further, the result in assay [12], in assay [13], in [14], in assay [15], in assay [16] and in [17] was inactive. Besides, the outcome in [18] was inactive.

Broadly, the AC50 is the midpoint of the concentration-response curve, whichever way the signal moves.
